# TSHR agonist = qHTS Assay for Agonists of the Thyroid Stimulating Hormone Receptor; Thyrotropin receptor (Homo sapiens), P16473; HEK293-CNG-TSHR cells (CNG channel as cAMP sensor), membrane potential dye, cAMP; Potency, µM (highest dose often 57.1 µM), actives largely listed as activators; 0.48% of 73,000 active; AID 926, 2007; active means well fitted activation curve with a large enough effect in the main read-out, with a control signal flat, not every such curve was filed as active; inconclusive means small, poorly fitted or top-dose-only effect, or a change in a side signal; inactive means no such curve, though single readings can be large or run the other way; reference of the percent scale not stated here;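 further: the control signal comes from parental cells without the receptor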
# Target sequence (P16473 whole entry, looked up): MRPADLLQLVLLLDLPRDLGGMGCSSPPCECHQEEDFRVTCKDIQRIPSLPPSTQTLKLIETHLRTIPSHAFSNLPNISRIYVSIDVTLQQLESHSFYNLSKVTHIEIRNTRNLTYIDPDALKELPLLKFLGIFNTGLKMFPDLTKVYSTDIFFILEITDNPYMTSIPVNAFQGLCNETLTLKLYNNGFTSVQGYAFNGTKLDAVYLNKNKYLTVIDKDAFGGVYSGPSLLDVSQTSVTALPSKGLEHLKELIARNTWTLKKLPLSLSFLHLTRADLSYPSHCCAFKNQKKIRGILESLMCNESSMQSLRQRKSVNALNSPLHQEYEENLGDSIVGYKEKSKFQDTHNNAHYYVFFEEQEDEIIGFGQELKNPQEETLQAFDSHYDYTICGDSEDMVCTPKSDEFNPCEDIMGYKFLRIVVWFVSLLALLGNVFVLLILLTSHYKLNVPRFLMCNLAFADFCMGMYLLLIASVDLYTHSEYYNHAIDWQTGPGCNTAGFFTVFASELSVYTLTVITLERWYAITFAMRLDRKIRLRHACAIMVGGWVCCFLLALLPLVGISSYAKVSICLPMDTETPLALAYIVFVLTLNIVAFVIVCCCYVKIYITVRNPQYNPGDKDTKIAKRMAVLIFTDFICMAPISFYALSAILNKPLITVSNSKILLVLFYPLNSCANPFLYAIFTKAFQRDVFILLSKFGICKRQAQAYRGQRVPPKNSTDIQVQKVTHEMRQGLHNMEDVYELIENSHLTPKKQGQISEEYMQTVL
#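 HEK 293 cells stably expressing TSHR and a modified CNG channel, with CNG-only parental cells as counterscreen, were preloaded 60 min at room temperature with membrane potential dye containing 100 uM RO 20-1724. Compound exposure was 30 min, and depolarization was read as fluorescence at 590 nm.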
# HEK293 cAMP cs = qHTS Assay for Agonists of the Thyroid Stimulating Hormone Receptor: Activators of Intracellular cAMP Concentrations in Parental HEK 293; Potency, µM (titrated, usually from 57.1 µM), usual class: activators; 2.5% of 73,000 active; parental HEK293 CNG cAMP sensor, membrane potential fluorescence; AID 938, 2007; further: nearly all actives have a fitted effect of over 55% in size
#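 Counterscreen for endogenous-receptor signalling: CNG-channel HEK 293 cells report cAMP rise by membrane depolarization. After 60 min dye equilibration with 100 uM RO 20-1724, compounds incubated 30 min before bottom-read fluorescence at 590 nm.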
# Imprint erasure = qHTS Assay for Compounds that Induce Erasure of Genomic Imprints | mouse ES Peg3-LacZ reporter, beta-gal luminescence, 40 h | Potency, µM (top dose mostly 60.7 µM), most hits filed as activators | 0.02% of 110,000 active | AID 1948, 2009
#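 Each well holds 300 Peg3LacZ-Neo (maternal) female ES cells incubated 40 h at 37C, 5% CO2. LacZ is measured by BetaGlo luminescence, with AC50 and maximum efficacy derived from dose-response curves.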
# Hits are given with their value; – = inactive; ? = inconclusive; · = no result given; ! = not confirmed by another sample; [ ] = remark or other dose. The entries come from a sample that favours hits as a whole. Unless noted, the call rests on the fitted dose curve; in most records, active means well fitted activation curve with a large enough effect; inconclusive means small, poorly fitted or top-dose-only effect; inactive means no such curve, though single readings can be large or run the other way.
SMILES,TSHR agonist,HEK293 cAMP cs,Imprint erasure
O=C(Cn1cnc2c(nnn2-c2ccc(F)cc2)c1=O)N1CCCC1,–,–,–
CSCCC(NC(=O)c1ccccc1)c1nc(-c2ccccc2)no1 (centres undefined),?,16µM,–
CCOC(=O)N1CCC(n2c(SCC(=O)NCCC3=CCCCC3)nc3ccccc3c2=O)CC1,?,6.3µM,–
CCC(Sc1nc2ncccc2o1)C(=O)Nc1ccc(OC)c(OC)c1 (centres undefined),·,·,–[10.9 µM]
COc1ccccc1NS(=O)(=O)c1cc(C(=O)O)ccc1F,–,–,·
O=C(NCc1ccncc1)C12CC3CC(CC(C3)C1)C2,–,–,–
O=C(c1cc2ccccc2cc1OCC(O)CN1CCCCC1)N1CCCCC1 (centres undefined),?,?,–
O=C(COc1ccc2c(c1)CCC2)N1CCc2ccccc21,?,25µM,–
CCOCCc1nn2c(=O)cc(COC(=O)c3cccc(C)c3)nc2s1,·,·,–[10.9 µM]
Cc1occc1-c1nnc(SCC(=O)Nc2ccccc2-c2ccccc2)n1C,–,–,–
CC1CCc2c(sc(NC(=O)c3ccccc3)c2C(=O)Nc2ccccc2)C1 (centres undefined),·,·,–[10.9 µM]
Cc1nn(CC(=O)NC2CC2)c(=O)c2cc3ccccc3n12,·,·,–[10.9 µM]
CCCCNc1nc(C)nc2c1nc(-c1ccccc1)n2CCN1CCCCC1,?,13µM,–
Cc1c(C(=O)N2CCC(C)CC2)c(S(=O)(=O)Nc2ccc(OC(F)(F)F)cc2)c(C)n1C,·,·,–[10.9 µM]
Cc1ccc(C)c(Cn2cnc3c(nnn3-c3ccc(F)cc3)c2=O)c1,?,1µM,–
CCOC(=O)c1ccc(N2C(=O)CC(SCC(N)C(=O)OCC)C2=O)cc1 (centres undefined),?,3.2µM,–
COc1ccc(-n2nnc3c(=O)n(Cc4ccccc4C)cnc32)cc1,·,–,–
Cn1cccc1C(=O)N1CCC[C@@]2(CCN(c3ccncc3)C2)C1,?,5µM,·
CCCCC(=O)Nc1c(C(=O)N2CCN(c3ccccc3)CC2)oc2ccccc12,·,·,–[10.9 µM]
Cc1ccc(NC(=O)CCN2CCN(CCO)CC2)cc1C,·,·,–[10.9 µM]
CCOC(=O)c1ccccc1NC(=O)C1COc2ccccc2O1 (centres undefined),?,25.1µM,–
CCCC[C@@H]1C[C@H]1C(NC(=O)c1cccs1)c1ccc(Cl)cc1 (some centres undefined),?,?,–
O=C1c2ccccc2C(=O)N1CCCCN(C(=O)c1ccco1)c1ccc(Cl)cc1,?,25µM,–
O=C(C1Cc2ccccc2CN1S(=O)(=O)c1ccc(F)cc1)N1CCCCCC1 (centres undefined),?,?,–
Cc1ccc(-c2nnn(CC(=O)Nc3cccc4cccnc34)n2)o1,?,25µM,–
SMILES,TSHR agonist,HEK293 cAMP cs,Imprint erasure
CN(C)c1ncc2nc(-c3ccccc3)c(=O)n(CCc3ccccc3)c2n1,–,–[2.29 µM],?
COc1ccc(CNC(=O)C2CCN(C(=O)c3ccc(-n4ccc5ccccc54)s3)CC2)cc1,·,·,–[10.9 µM]
Cc1cc(-c2ccc(N=Nc3ccc4c(S(=O)(=O)O)cc(S(=O)(=O)O)c(N)c4c3O)c(C)c2)ccc1N=Nc1ccc2c(S(=O)(=O)O)cc(S(=O)(=O)O)c(N)c2c1O,–,–,–
C/C(CCN1CCCc2nc(C)c(C)cc21)=N\O[C@@H](C)c1cn([C@H](CO)Cc2ccccc2)nn1,–[11.4 µM],–[11.4 µM],·
CCc1nnc(NC(=O)CSc2nc3c(cc2C#N)CCC3)s1,–,–,–
COCCN(Cc1ccc(C)c(Br)c1)S(=O)(=O)c1ccc2[nH]c(=O)ccc2c1,·,·,–[10.9 µM]
CCCCC(CC)CNC(=O)c1ccc2c(c1)OCO2 (centres undefined),?,4µM,–
Cc1cc(N2CCN(C(c3ccccc3)c3ccccc3)CC2)n2ncnc2n1,?,?,–
Cc1cccc(C)c1NC(=O)Cn1c(SCC(=O)NCc2ccccc2)nc2ccccc21,·,·,–[10.9 µM]
COc1ccc2nc(-c3ccccc3)[nH]c2c1,?,?,–
CCN1CCN(S(=O)(=O)c2ccc3[nH]c(=O)oc3c2)CC1,?,31.6µM,–
CN(CCc1ccccn1)c1ccc2c(c1)C(=O)c1ccccc1-2,?,–[11.4 µM],–[10.9 µM]
Cc1ccc(SC/C(O)=C(\C#N)c2nc3ccccc3s2)cc1,?,?,–
Cc1ccc(-c2nnn(CC(=O)N(CC(=O)NC(C)C)c3cnc4ccccc4c3)n2)o1,–,–,?
O=C(Nc1ccccc1)N1CCC2(CC1)CCN(C(=O)c1csnn1)CC2,4µM,–,·
COc1ccccc1NC(=O)c1sc2nc(C)c(C(=O)Nc3ccc(C)cc3C)c(-c3cccs3)c2c1N,·,·,–[10.9 µM]
Cc1ccc(-n2c3c(cc(C(=O)NCc4ccco4)c2=O)C(=O)CC(C)(C)C3)cc1,4µM,–[11.4 µM],–
COc1ccc(-n2nc(C(=O)NCCc3ccc(OC)c(OC)c3)c3c4ccccc4n(C)c3c2=O)cc1Cl,·,·,–[10.9 µM]
Cc1cccc(N2C(=O)CS(=O)(=O)C23C(=O)N(Cc2c(F)cccc2Cl)c2ccccc23)c1 (centres undefined),·,·,–[10.9 µM]
CCCC[C@@H]1C[C@H]1C(NC(=O)Cc1ccccc1)c1ccc(-c2ccccc2)cc1 (some centres undefined),1µM,–,–
N#Cc1cc2c(nc1SCC(=O)Nc1nccs1)CCCCC2,?,20µM,–
CCCn1nnc(NC(=O)c2ccccc2Br)n1,–,–,–
Cc1cc(C)n2c(Nc3ccccc3C)c(-c3cccs3)nc2n1,·,·,–[10.9 µM]
COCCN1C=C(C(=O)OC)C(c2ccc(OC)c(OC)c2)C(C(=O)OC)=C1,–,–,–
O=C(O)C1CC(C2CCCCN2)CN2CCCCC12 (centres undefined),·,·,–
SMILES,TSHR agonist,HEK293 cAMP cs,Imprint erasure
CCc1ccc(NC(=O)Cn2nnc(C(=O)NCc3ccc(C)cc3)c2N)cc1,·,·,–[10.9 µM]
CC1CCC2C(=O)OC(CN=[N+]=[N-])CN2C1c1ccc(Br)cc1 (centres undefined),?,5µM!,·
CC/C=C/C#N,–,–,–
Cc1ccc(-c2noc(CCC(=O)NC3CCCc4ccccc43)n2)cc1 (centres undefined),?,32µM,–
COc1cc2c(cc1OC)C(COc1ccc3c(C)cc(=O)oc3c1)N(C(=O)c1cccc(OC)c1OC)CC2 (centres undefined),·,·,–[10.9 µM]
Nc1nc(SCC(=O)N2CCCc3ccccc32)[nH]c(=O)c1-c1ccccc1,·,–,–
CCCOc1ccc(C2C(C(=O)OC)=CN(CCOC)C=C2C(=O)OC)cc1,?,25.1µM,–
[C-]#[N+]/C(C#N)=C\c1cc(C(C)(C)C)c(O)c(C(C)(C)C)c1,?,2.51µM,–
COc1ccc2cc3cc(C(=O)NCCc4ccccc4)sc3nc2c1Cl,·,·,–[10.9 µM]
COc1cccc2cc(-c3csc(-c4ccc(Cl)cc4)n3)c(=O)oc12,·,·,–[10.9 µM]
Cc1nn2c(=O)cc(COC(=O)c3cccc(NC(=O)c4cccs4)c3)nc2s1,·,·,–[10.9 µM]
CC(=O)Nc1nc2ccccc2n1CCN(C)C,–,–,–
CNC[C@H](O)c1ccc(O)c(O)c1,·,·,–
